The list is not random: actives were taken first. Their share in the collection is about 6.5%.
Autofluor 339 – intrinsic fluorescence of library compounds, ex339/em460 – biochemical, MLSMR library, data from DPM-DC assay, artefact control, profiling panel; compound autofluorescence, ex339/em460 nm, NADH buffer; stronger effect = higher value; 1 = no-compound wells, NADH background; fluorescence fold increase at 10 µM; 65,000 tested, 5.5% active; AID 709, 2007;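 active = at 10 µM, mean starting fluorescence two-fold or more over control wells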;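 also: signal is the first read of a kinetic run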
Abs 340nm – compound light absorbance at 340 nm, profiling panel, artefact control, biochemical, MLSMR library, data from PS, PMK, MK assays; compound absorbance at 340 nm, fold over control; fold change at 10 µM; 65,000 tested, under 10 active;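 active = at 10 µM dose, initial 340 nm absorbance at least 2 fold that of control wells; inactive = change under 2 fold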;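 also: initial absorbance extrapolated from kinetic A340 decline of NADH oxidation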
Spn MK inh – S. pneumoniae MK inhibitors, primary screen, biochemical, PK/LDH-coupled NADH absorbance | purified MK, PK/LDH-coupled NADH absorbance 340 nm | inhibition, % at 10 µM | 65,000 tested, 0.48% active | AID 555, 2006;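 active = ranked among the strongest by inhibition in the single 10 µM screen, a fixed top-ranked set picked for dose follow-up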
DPM-DC inhibit – S. pneumoniae DPM-DC inhibitors, primary screen, biochemical, PK/LDH-coupled NADH fluorescence | 65,000 tested, 0.49% active | diphosphomevalonate decarboxylase (Streptococcus pneumoniae D39) | purified DPM-DC | AID 556, 2006 | calls only at 10 µM;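 active = the 320 compounds with the highest percent inhibition in the single-dose primary screen, excluding strongly autofluorescent ones, cut at about 32% in these data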;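 also: kinetic rate of NADH fluorescence loss reporting ADP formed by the decarboxylase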
NADH coupling – inhibitors of PK/LDH coupling enzymes, profiling panel, artefact control, biochemical, MLSMR library; coupled PK/LDH NADH assays, four targets; IC50, µM (top dose mostly 10 µM), for inactives: top-dose inhibition; 65,000 tested, 0.02% active;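 active = single-dose screening hits from any of four coupled enzyme assays that gave an IC50 when retested across doses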;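 also: the DPM-DC format reads NADH fluorescence rather than 340 nm absorbance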
PMK inhibit – S. pneumoniae PMK inhibitors, primary screen, biochemical, mevalonate pathway, pilot trial included; 65,000 tested, 0.49% active; purified PMK, PK/LDH-coupled NADH absorbance 340 nm; inhibition, % at 10 µM;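 active = top-ranked compounds by inhibition in the single 10 µM screen, taking a fixed number of the strongest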;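 also: 0% = full reaction with DMSO carrier and 100% = background rate without enzyme reaction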
Starred values were filed as active, the others as inactive; i = inactive; x = not tested or not shown; + = active, no number.

SMILES | Autofluor 339 | Abs 340nm | Spn MK inh | DPM-DC inhibit | NADH coupling | PMK inhibit
Cc1cc(C)cc(NC(=O)C2CCN(c3nccs3)CC2)c1 | 1.1 | 0.98 | 2 | i | 1% | 0
COc1cc2c(cc1OC)CN(Cc1cc(=O)n3cc(C)ccc3n1)CC2 | 2.3* | 1.1 | 5 | i | 10% | 6
O=C(Nc1cccnc1)c1coc(=O)c2ccccc12 | 1.5 | 1 | 5 | i | 10% | 11
COc1cc(OC)c(-c2nn3c(-c4ccco4)nnc3s2)cc1OC | 3.4* | 1.2 | 4 | x | 6% | 7
CCS(=O)(=O)N1CCN(C2CCC(C)CC2)CC1 (stereo not drawn) | 1.1 | 1 | 61* | i | 26% | 17
COc1ccc(NS(=O)(=O)c2cccc(-c3nnc4n3CCCCC4)c2)cc1 | 1.1 | 1 | 4 | i | 1% | 0
CCC1Oc2ccc(C)cc2N(CC(=O)NCCc2ccc(OC)c(OC)c2)C1=O (stereo not drawn) | 1.1 | 1 | 3 | i | 2% | 3
CCC(NC(=O)Nn1cnnc1)(C(F)(F)F)C(F)(F)F | 1.1 | 1 | 3 | i | 3% | 5
CC(=O)Nc1nc2n(n1)C(c1ccc(F)cc1)C=C(c1ccccc1)N2 (stereo not drawn) | 3.4* | 1.1 | 8 | x | 4% | 0
CCOc1ccc(Nc2nc(Cc3nnc(SCC(=O)NCC4CCCO4)n3C)cs2)cc1 (stereo not drawn) | 1.1 | 0.95 | 5 | i | 7% | 16
NC(=O)c1ccccc1N=Cc1ccccn1 | 5* | 1 | 3 | x | 7% | 10
COc1ccc2nc(NC(=O)CSc3nnc(-c4ccoc4C)n3C)sc2c1 | 1 | 1 | 10 | i | 4% | 14
Cc1cccn2c(=O)c3cc(C(=O)NCCCn4ccnc4)n(C)c3nc12 | 5* | 1.1 | 12 | x | 13% | 13
Cc1ccc2cc(C#N)c(N3CCCN(C(=O)C4CCCO4)CC3)nc2c1 (stereo not drawn) | 2.3* | 1 | 0 | i | 9% | 15
Cc1cccc(-n2c(=O)[nH]c3c(C(N)=O)nc(-c4ccccc4Cl)nc32)c1 | 2.1* | 1.1 | 3 | x | 6% | 9
Cc1ccc(-n2sc3ccccc3c2=O)cc1S(=O)(=O)N1CCCCC1 | 1.2 | 1.1 | 100* | + | 70% | 20
Cc1cc(NCCCN2CCOCC2)n2ncc(-c3ccc(Cl)cc3)c2n1 | 3.9* | 1 | 13 | x | 12% | 10
CCOC(=O)COc1cccc2c(=O)n(CC(=O)N3CCc4ccccc43)ccc12 | 1.3 | 1.1 | 6 | i | 8% | 19
Clc1ccc(OCc2cn3cccnc3n2)c2ncccc12 | 2.1* | 1 | 0 | x | 7% | 14
c1ccc(CNn2c(N3CCOCC3)nc3ccccc32)cc1 | 0.93 | 1 | 1 | i | 3% | 9
CCCN1CCN(CCCNC(=O)Cn2nc(-c3ccccc3)ccc2=O)CC1 | 1.1 | 1 | 7 | i | 11% | 27*
c1nc(NC2CCCC2)c2[nH]cnc2n1 | 1.3 | 1 | 5 | i | 4% | 0
Cc1ccc(Nc2nc(OC(C(F)(F)F)C(F)(F)F)nc(N3CCOCC3)n2)cc1 | 1.1 | 1 | 9 | i | 5% | 3
Cc1cccc2cc(CN(CC3CCCO3)C(=O)c3ccncc3)c(=O)[nH]c12 (stereo not drawn) | 1.3 | 1 | 11 | i | 6% | 7
COc1ccc(C(=O)c2coc3ccc(O)c(CN4CCOCC4)c23)cc1 | 1 | 1 | 6 | i | 2% | 1
SMILES | Autofluor 339 | Abs 340nm | Spn MK inh | DPM-DC inhibit | NADH coupling | PMK inhibit
CC(C)NC(=O)c1cc2c(-c3ccc(Cl)cc3)nn(C)c2s1 | 1.6 | 1.1 | 5 | i | 9% | 9
Cc1cc(C)c2oc(-c3ccc(Cl)c(NC(=O)c4ccc(C#N)cc4F)c3)nc2c1 | 4* | 1.1 | 9 | x | 7% | 5
CN(C(=O)NC(=O)C1=C(N2CCOCC2)/C(=C/c2ccccc2)CC1)S(C)(=O)=O | 2.9* | 1.1 | 7 | i | 9% | 3
Nc1c(S(=O)(=O)c2ccccc2)c2nc3ccccc3nc2n1Cc1ccco1 | 2.2* | 1.1 | 8 | x | 8% | 7
CCOC(=O)Cc1nnc(NC(=O)CSc2nncn2C)s1 | 1.1 | 1.1 | 10 | i | 12% | 19
CCc1c(-c2ccccc2)nc2nc(C)c(C)nn12 | 2.1* | 1.1 | 5 | x | 3% | 0
C=CCn1c(NC(=O)c2ccccc2Cl)c(C#N)c2nc3ccccc3nc21 | 3.8* | 1.1 | 6 | x | 9% | 11
Cn1c2c(c(=O)n(C)c1=O)C(c1ccccc1OC(F)F)C1=C(CCCC1=O)N2 (stereo not drawn) | 4* | 1 | 4 | i | 14% | 14
Cc1ccc(-c2nn3c(C)nnc3s2)cc1NC(=O)c1ccc(-c2ccc(Cl)cc2Cl)o1 | 3.7* | 1.1 | 6 | x | 4% | 2
Cc1ccccc1NC(=O)CSc1nc(N)c(C#N)c(-c2cccs2)c1C#N | 1.6 | 1 | 0 | i | 5% | 8
COc1cccc(OCCCCCN2CCOCC2)c1 | 1.1 | 1.1 | 3 | i | 1% | 0
O=S(=O)(c1ccccc1)c1ccccc1/C=N\O | 1.1 | 1 | 4 | i | 1% | 0
Cc1nc2ccccc2c(=O)n1/N=C/c1cccnc1 | 1 | 1.1 | 4 | i | 1% | 0
COc1ccccc1Oc1c(C)oc2cc(OC(=O)c3ccco3)ccc2c1=O | 2.6* | 1 | 8 | i | 12% | 8
CCCCc1nc2ccccc2n2cc3c(=O)n(C)c(=O)n(C)c3c12 | 1.4 | 0.99 | 1 | i | 2% | 0
Cc1cccc(NC(=O)c2cnc3sccn3c2=O)c1 | 1 | 1.2 | 6 | i | 5% | 1
COc1ccc(-c2cc3ccccc3oc2=O)cc1NC(=O)c1ccc(Br)o1 | 3.8* | 1.2 | 2 | x | 1% | 0
CC(C)(C)NC(=O)c1ccc2nccnc2c1 | 1.1 | 1 | 11 | i | 7% | 10
Cc1cc(C)n2nc(NCc3ccccc3)nc2n1 | 3.6* | 1.1 | 4 | x | 6% | 7
c1ccc(-c2oc3ncnc(NCCN4CCOCC4)c3c2-c2ccccc2)cc1 | 2* | 1 | 2 | i | 5% | 4

Screening results as filed in PubChem BioAssay.
